Screening results deposited in PubChem BioAssay by National Center for Advancing Translational Sciences (NCATS).
MCF10A rerep: inducers of DNA re-replication in MCF 10A breast cells. MCF 10A DNA re-replication, Hoechst nuclear intensity, 48 h. Potency, µM (series often up to 46.1 µM), for the others: at the top dose activity, positive = re-replication, usual class: activators. hit rate 2.9% among 350,000. AID 624296; also: % of control where 0% means no effect; nearly all actives have a fitted effect of over 50% in size
KB-3-1 tox: KB-3-1 parental cell cytotoxicity. KB-3-1 viability, CellTiter-Glo ATP luminescence, 72 h. Potency, µM (titrated, usually from 46.1 µM), hits mostly cytotoxic. hit rate 1.4% among 400,000. AID 1347075; also: % is scaled to controls: 0 for no effect and ±100 for the full control effect; nearly all actives have a fitted effect of over 60% in size
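Here the drug-naive KB-3-1 line serves as comparator for MDR sub-line selectivity; cells received compound titrations, 72 h at 37 °C, then CellTiter-Glo readout.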
PINK1 expr mod: PINK1 expression modulation; PINK1 immunofluorescence, high-content cytometry, 24 h; Potency, µM (top dose mostly 76.6 µM), without a hit: top-dose activation (PINK1 increase), actives largely listed as activators; hit rate 0.2% among 410,000; active = well fitted activation curve with a large enough effect; inconclusive = small, poorly fitted or top-dose-only effect; cell line not stated here; also: % of control where 0% means no effect; nearly all actives have a fitted effect of over 65% in size
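Readout is PINK1 immunofluorescence, quantified alongside mitochondrial, cell and nuclear markers by laser-scanning microplate cytometry. Cells from a stable line were exposed to compound titrations (5 concentrations) for 24 hours, with CCCP controls.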
SW480 rerep: induces DNA re-replication in SW480 colon adenocarcinoma cells. hit rate 1.8% among 340,000. AID 624297. Potency, µM (top dose mostly 46.1 µM), for inactives: at the top dose re-replication activation, hits mostly activators. SW480 DNA re-replication, Hoechst DNA content imaging, 48 h; also: % of control where 0% means no effect; nearly all actives have a fitted effect of over 55% in size
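Per well, 250 cells were exposed to pinned compound for 48 hr. Nuclear DNA was visualised with Hoechst (40 min, 37 C) and total object intensity recorded by fluorescence scanning.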
KB-V1 cytotox: KB-V1 MDR subline cytotoxicity; KB-V1 MDR cells viability, CellTiter-Glo, 72 h; Potency, µM (doses to about 46.1 µM), most hits filed as cytotoxic; hit rate 3.4% among 400,000; AID 1347076; also: % is scaled to controls: 0 for no effect and ±100 for the full control effect; nearly all actives have a fitted effect of over 60% in size
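KB-V1 cells (P-gp-expressing MDR subline of KB-3-1) in phenol-red-free DMEM with 10% FBS were exposed to library compounds over a concentration series for 72 h at 37 degrees C. Viability read by CellTiter-Glo luminescence; concentration-effect curves fitted after normalization.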
* = called active by the depositor; i = inactive; ? = inconclusive; · = not tested or not shown; [ ] = another dose, or the depositor's remark. An excerpt weighted towards active compounds, which were near 6.7% of everything screened. Unless noted, calls follow the shape of the dose curve; as a rule, active = well fitted curve in the direction sought with a large enough effect; inconclusive = small, poorly fitted or top-dose-only effect, or another doubt; inactive = no such curve, though single readings can be large; an effect the other way counts as inactive or inconclusive. Potency is read from the fitted curve at half-maximal effect.

SMILES	MCF10A rerep	KB-3-1 tox	PINK1 expr mod	SW480 rerep	KB-V1 cytotox
Cc1nn(Cc2c(F)c(F)c(F)c(F)c2F)c(C)c1NC(=O)c1ccc(COc2ccc(Cl)cc2Cl)o1	?	?	4%	?	18µM*
Cc1nc(-c2ccccc2)sc1C(=O)/C=C/c1ccc(Cl)cc1	4.1µM*	?	-3%	2%	?
COc1cc(/C=N/NC(=O)c2ccc(CN3c4cccc5cccc(c45)S3(=O)=O)cc2)cc(OC)c1O	16µM*	i	6%	17%	i
CCOc1cc(/C=C(/C#N)c2nc3ccccc3[nH]2)ccc1Oc1ccc([N+](=O)[O-])cn1	?	i	·	?	i
Cc1ccn2c(Nc3ccc4c(c3)OCO4)c(-c3ccc(C)o3)nc2c1	·	i	-1%	·	i
COc1cccc(CNc2cccc(C(F)(F)F)c2)c1O	-1%	21µM*	12%	-18%	i
O=C(NCCc1ccccc1)C1CCC(CNS(=O)(=O)c2ccc(F)cc2)CC1 (configuration not stated)	0%	i	0%	-31%	i
CCOc1cc(C(=O)Nc2ccc(C)cc2C)ccc1OCC(=O)N1CCCCC1	-3%	i	-1%	-1%	i
Cc1cc(CN2CCCC(CNC(=O)c3ccc(F)cc3)C2)cc(C)c1O (configuration not stated)	23µM*	i	0%	?	i
CC(C)n1c(O)c(N=NC(=O)Cn2ccc(C(F)(F)F)n2)c2ccccc21	?	?	7%	-30%	8.2µM*
Cc1cccc(NC(=O)/C(C#N)=C/c2ccc(C)o2)c1	·	i	4%	·	i
Cn1c(=O)c2c(ncn2Cc2ccc(Cl)c(Cl)c2)n(C)c1=O	17%	?	2%[38.3 µM]	8%	2.6µM*
CCCc1c(NC(=O)Nc2ccc(F)cc2)cnn1-c1ccc(Cl)cc1	?	9.2µM*	?	?	?
COc1ccc(Cn2nnnc2C(c2ccccn2)N2CCN(c3cc(Cl)ccc3C)CC2)cc1 (configuration not stated)	2%	?	·	?	13µM*
Cc1ccccc1C1(CC(=O)N2CC3CC4CC(C3)CC2C4)CC(=O)N(Cc2cccnc2)C1=O (configuration not stated)	·	·	0%	·	·
COCc1c(C(=O)N2CCN(CCOc3ccccc3)CC2)oc2ccccc12	7%	i	0%	?	?
O=C(NN=C1CCCCC1)c1ccccc1-n1cccc1	1%	i	0%	0%	i
Cc1nc2c(=O)[nH]c(=S)[nH]c2[nH]c1=O	-2%	i	6%	1%	i
CC(C)COc1ccc(C(=O)Nc2sc3c(c2C(=O)O)CC(C)(C)OC3)cc1	?	8.2µM*	1%	-80%	i
O=C(Nc1nc(-c2ccc(S(=O)(=O)N3CCOCC3)cc2)cs1)c1ccccc1	10%	i	6%	10%	?
Cc1cc(C(C)(C)C)cc(C)c1C[n+]1ccc2ccccc2c1	?	1.6µM*	45µM*	2%	i
Cc1ccc(S(=O)(=O)/N=C2/C=C(Sc3ncn[nH]3)C(=O)c3ccccc32)cc1	11%	i	-2%	8.2µM*	?
CCOC(=O)c1c(NC(=O)c2ccccc2Cl)sc2c1CCCC2	·	i	0%	·	i
COc1ccc(C(CCN2CCOCC2)c2c(O)cc(OC)cc2OC)cc1 (configuration not stated)	24%	i	-1%	?	i
CCOC(=O)N1CCC(n2c(SCC(=O)NCc3ccccc3)nc3ccccc3c2=O)CC1	0%	i	1%	4%	i
SMILES	MCF10A rerep	KB-3-1 tox	PINK1 expr mod	SW480 rerep	KB-V1 cytotox
CSc1ncc2[nH]c(C(O)c3ccccc3)nc2n1 (configuration not stated)	2%	3.3µM*	-1%	0%	8.2µM*
COc1ccc(-c2cc(C(F)F)nc(-n3nc(C)cc3C)n2)cc1	15%	i	-1%	-6%	23µM*
Cn1c(=O)[nH]c(=O)c2c1nc([N+](=O)[O-])n2Cc1ccccc1	2.1µM*	?	-1%	-32%	?
Cc1ccc(Cl)cc1Nc1nn2c(=O)c3ccc(C(=O)NC4CCCCC4)cc3nc2s1	·	i	2%	·	i
O=C(O)c1cc(S(=O)(=O)O)cc(Nc2c3ccccc3nc3ccccc23)c1O	-15%	i	0%	5.2µM*	i
Cc1cc2c(cc1C)C(c1ccccc1Br)CC(=O)N2 (configuration not stated)	?	18µM*	14%	?	23µM*
C[n+]1ccccc1/C=C1\Sc2ccccc2N1CCO	16%	21µM*	0%	-1%	i
COc1ccc(Cl)cc1NC(=O)Cn1c(=O)n(Cc2ccc(F)cc2)c(=O)c2cccnc21	·	i	0%	·	i
CC(C)Sc1nc2sc3c(c2c2nnc(SCC(=O)NCc4ccco4)n12)CCCC3	?	i	9%	9%	18µM*
CCOc1ccccc1C1CC(=O)Nc2cc(C)c(C)cc21 (configuration not stated)	?	?	4%	18µM*	8.2µM*
CC(=NO)C1CCC2C3CCC4CC(=NO)CCC4(C)C3C(C)(O)CC12C (configuration not stated)	28%	i	-4%	3%	12µM*
Cc1cc(C(=O)Nc2ccc3c(c2)OCCO3)co1	12%	i	3%[38.3 µM]	-5%	?
Cc1ccc(S(=O)(=O)c2cc3ccccc3oc2=O)cc1	?	?	6%	-10%	i
CN(C)c1ccc(C(I)C(I)c2ccnc3ccccc23)cc1 (configuration not stated)	·	?	4%	·	?
CCCn1nc(NC(=O)c2ccco2)c2cc3ccccc3nc21	16µM*	?	1%	18µM*	?
Cc1ccc2c(CN(C)Cc3ccc(Cl)cc3)cc(=O)oc2c1	?	i	1%	-25%	i
CCCN1CCC2(CC1)C(C#N)=C(N)Oc1c2sc2nc(C)cc(C)c12	3%	i	2%	-4%	i
COc1ccccc1NC(=O)CC(=O)c1ccccc1	-2%	i	0%	-11%	?
COc1cc(NC(=O)Cn2cnc3sc(C)c(S(=O)(=O)N4CCC(C)CC4)c3c2=O)cc(OC)c1OC	·	i	3%	·	i
COc1ccc(OC)c(CCNC(=O)CCn2c(=O)c3cccn3c3cccnc32)c1	·	·	0%	·	·
O=C(CN1CCN(S(=O)(=O)c2ccc(Cl)cc2)CC1)Nc1ccc2c(c1)CCC2	22%	?	-3%	5%	i
O=C(CSc1nnc(Cn2nnc3ccccc32)o1)N(Cc1ccc(Cl)cc1)c1ccccc1	-15%	13µM*	-1%	3%	i
NC(=O)C1(N2CCCCC2)CCN(CC(=O)Nc2ccc(Oc3ccccc3)cc2)CC1	3%	?	1%[38.3 µM]	7%	13µM*
COc1ccc(-c2nnc(SCC(=O)c3cccs3)o2)cc1	?	i	1%	-6%	i
O=C1c2ccccc2-c2cccc(NS(=O)(=O)c3ccc(C(F)(F)F)cc3)c21	4%	?	-1%	19%	23µM*
Cc1ccc(C(=O)NC(=S)Nc2ccccc2N2CCCC2)cc1[N+](=O)[O-]	2.6µM*	i	6%	0%	i
